Measured values published in PubChem BioAssay (EPA / NIEHS).
Active and inactive are the calls of the source. How the source made its calls: active means hit-call score of the fitted dose curve at least 0.9, where 1 is the maximum; inactive means score below 0.9.

assay: CCTE_Shafer_MEA_acute_cross_correlation_HWHM: CCTE's Neural Acute Assay for Cross Correlation at Half Width at Half Maximum, Shafer Lab (AID 2284026)
Procedure: CCTE_Shafer_MEA_acute assay is conducted using Axion Biosystems 48 well microelectrode array (MEA) plates and Maestro recording system. Each well of the MEA plate contains a grid of 16 microelectrodes embedded in the culture surface. Electrically active cells, such as neurons, can be cultured over the electrodes, and electrical activity in these cells can be recorded extracellularly. The spontaneous firing of neurons is captured from each electrode on a microsecond timescale providing both temporally and spatially precise data. […] The CCTE_Shafer_MEA_acute assay uses primary cultures of rat cortical neurons. As these cultures mature over time, neural networks develop functional activity and form cohesive networks in which electrical activity can be highly coordinated. Baseline 40-minute recordings are made on days post-plating 13 or 15, followed by a secondary 40-minute recording after chemical exposure.CCTE_Shafer_MEA_acute_cross_correlation_HWHM is a component of the CCTE_Shafer_MEA_acute assay. It measures the distance along the x-axis (phase lag) from the left half maximum height to the center of the cross-correlogram of action potential firing during a recording in a microelectrode array (MEA) using Axion Biosystems Maestro 768 channel amplifier with the AxIS adaptive spike detector. Smaller values indicate a narrower correlogram (greater synchrony). The recordings before and after chemical treatment are used to calculate a percent change in the half width at half maximum of the cross-correlogram in each well.Data from the assay component CCTE_Shafer_MEA_acute_cross_correlation_HWHM was analyzed into 1 assay endpoint. This assay endpoint, CCTE_Shafer_MEA_acute_cross_correlation_HWHM, was analyzed in the negative analysis fitting direction relative to DMSO as the negative control and baseline of activity. Using a type of functional reporter, gain or loss-of-signal activity can be used to understand electrical activity.
Spontaneous activity in the cortical cultures was recorded using an Axion Biosystems Maestro 768 channel amplifier and Axion Integrated Studios (AxIS) v1.8 (or later) software. The amplifier recorded from all channels simultaneously (gain = 1200 x; sampling rate = 12.5 kHz/channel): raw signals were filtered with a Butterworth band-pass filter (300-5000 Hz), which filters out slower local field potentials leaving only fast potentials, i.e., "spikes", arising from extracellular currents associated with action potentials (Pine 2006; Wheeler and Nam 2011). On-line spike detection of filtered signals was conducted with the AxIS adaptive spike detector, using a threshold of 8x the root mean squared (rms) noise on each channel. Any electrodes with rms noise levels greater than 5 uV were grounded (e.g., no data were recorded). Once grounded, an electrode was grounded for the duration of the experiment. All recordings were conducted at 37 C. Wells were deemed usable if on the day of the exposure >/= 10 electrodes were active (defined as >/= 5 spikes/min). On DIV 13 or 15, a minimum of three wells from one cortical culture preparation were treated with each compound (0.03-40 uM). Prior to recording baseline activity, each mwMEA plate was placed in the Maestro at 37 C and allowed to sit for 20 min while firing rates stabilized. Baseline activity (40 min) was recorded before the addition of each compound. An additional 40 min of spontaneous activity was recorded in the presence of each compound. Changes in network parameters relative to baseline were assessed following compound treatment.

| SMILES | outcome | AC50 |
| --- | --- | --- |
| COc1ccc(C(=O)c2ccccc2O)c(O)c1 | inactive | – |
| C1CN(CCOCCN2CCOCC2)CCO1 | – | 0.003 µM (active) |
| CN(C)Cc1cc(C(C)(C)C)c(O)c(C(C)(C)C)c1 | – | 15 µM (active) |
| Cc1c(C(N)=O)cc([N+](=O)[O-])cc1[N+](=O)[O-] | inactive | – |
| CN(C)C(=O)C(CCN1CCC(O)(c2ccc(Cl)cc2)CC1)(c1ccccc1)c1ccccc1 | – | 2.31 µM (active) |
| NC(N)=Nc1nc(CSCCC(N)=NS(N)(=O)=O)cs1 | inactive | – |
| CCC[Si](OC(C)=O)(OC(C)=O)OC(C)=O | inactive | – |
| CC1(C)S[C@@H]2[C@H](NC(=O)[C@H](N)c3ccc(O)cc3)C(=O)N2[C@H]1C(=O)O | inactive | – |
| O=[N+]([O-])c1cc(S(=O)(=O)Nc2ccccc2)ccc1Nc1ccccc1 | – | 20.9 µM (active) |
| COc1cc(CNC(=O)CCCC/C=C/C(C)C)ccc1O | – | 5.46 µM (active) |
| COc1ccccc1Oc1c(NS(=O)(=O)c2ccc(C(C)(C)C)cc2)nc(-c2ncccn2)nc1OCCO | inactive | – |
| CC[N+](CC)(CC(=O)Nc1c(C)cccc1C)Cc1ccccc1 (tested in a mixture with another compound) | – | 1.05 µM (active) |
| CNCCC(Oc1ccc(C(F)(F)F)cc1)c1ccccc1 (stereo not given) | – | 7.68 µM (active) |
| CC(C)C1OCCN1CCOC(=O)NCCCCCCNC(=O)OCCN1CCOC1C(C)C (stereo not given) | inactive | – |
| CC1(C)S[C@@H]2[C@H](NC(=O)[C@H](N)c3ccccc3)C(=O)N2[C@H]1C(=O)O | inactive | – |
